# KB-3-1 tox = qHTS assay for MDR1-selective chemotherapeutics: Primary screen using the parental adenocarcinoma cell KB-3-1; KB-3-1 viability, CellTiter-Glo ATP luminescence, 72 h; Potency, µM (doses to about 46.1 µM), actives largely listed as cytotoxic; actives 1.4% (n = 400,000); note: potency is the fitted concentration of half-maximal effect; % is set by controls: 0 for no effect and ±100 for the full control effect; nearly all actives have a fitted effect of over 60% in size
#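 Parental KB-3-1 viability, qHTS format: 72 h compound exposure, 37 °C; CellTiter-Glo; media-only wells and DMSO plates as controls; concentration-effect fits on corrected data.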
# KCNH2 3.1 block = qHTS for Inhibitors of KCHN2 3.1: Mutant qHTS; U2OS KCNH2 3.1, thallium flux FluxOr; active compounds read low; actives 0.95% (n = 340,000); activity change, % (tested at about 1.8 µM); Potassium voltage-gated channel subfamily H member 2, brain isoform KCNH2 3.1 (human);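 active = maximum activity change below -70%; inconclusive = maximum activity change from -70% to -50%; inactive = maximum activity change above -50%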;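 note: thallium influx rate constant from kinetic fluorescence after stimulation buffer; % is set by controls: 0 for no effect and ±100 for the full control effect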
#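 We transduce U2OS cells with the mutant 3.1 virus, culture them overnight, load FluxOr with Red40 quencher for 45 min, then add stimulation buffer and read kinetically for 2 min to derive a normalized rate constant.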
# MCF10A rereplic = A quantitative high throughput screen for small molecules that induce DNA re-replication in MCF 10a normal breast cells; AID 624296, 2012; Potency, µM (series often up to 46.1 µM), for inactives: top-dose activity, positive = re-replication, actives largely listed as activators; MCF 10A DNA re-replication, Hoechst nuclear intensity, 48 h; actives 2.9% (n = 350,000); note: potency is the fitted concentration of half-maximal effect; % of control where 0% means no effect; nearly all actives have a fitted effect of over 50% in size
# hERG WT inh = qHTS for Inhibitors of KCHN2 3.1: Wildtype qHTS. Voltage-gated inwardly rectifying potassium channel KCNH2 (Homo sapiens), Q12809. U2OS, BacMam KCNH2, thallium flux FluxOr; active compounds read low. activity change, % at 1.84 µM. actives 0.37% (n = 340,000);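 active = maximum activity change below -70%; inconclusive = maximum activity change between -70% and -50%; inactive = maximum activity change above -50%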; note: % is set by controls: 0 for no effect and ±100 for the full control effect
#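 U2OS cells were transduced with wild-type KCNH2 virus (2.03 x 10^8 / mL) for 4 h at room temperature, then cultured overnight at 37 C. Thallium flux was read with FluxOr dye. Rate constants were normalized to DMSO controls.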
# SW480 rerep = A quantitative high throughput screen for small molecules that induce DNA re-replication in SW480 colon adenocarcinoma cells | SW480 DNA re-replication, Hoechst DNA content imaging, 48 h | Potency, µM (titrated, usually from 46.1 µM), inactives show top-dose re-replication activation, usual class: activators | actives 1.8% (n = 340,000); note: potency is the fitted concentration of half-maximal effect; % of control where 0% means no effect; nearly all actives have a fitted effect of over 55% in size
#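 Image-based read-out: total Hoechst fluorescence of nuclei (405 nm excitation, 500-530 nm emission), with hits raising the fraction of high-intensity nuclei. SW480 colon cells incubated 48 hr with compounds at 37 C.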
# KB-V1 MDR tox = qHTS assay for MDR1-selective chemotherapeutics: Primary screen using the drug-selected MDR subline cells KB-V1. KB-V1 MDR cells viability, CellTiter-Glo, 72 h. Potency, µM (highest dose often 46.1 µM), actives largely listed as cytotoxic. actives 3.4% (n = 400,000). AID 1347076, 2019; note: potency is the fitted concentration of half-maximal effect; % is set by controls: 0 for no effect and ±100 for the full control effect; nearly all actives have a fitted effect of over 60% in size
#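 qHTS viability screen in drug-selected KB-V1 MDR cells: 72 h compound treatment at 37 degrees C, ATP luminescence end point.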
# An asterisk follows results filed as active; i = inactive; u = inconclusive; x = no result given; [ ] = remark or other dose. An excerpt weighted towards active compounds, which were near 7.6% of everything screened. Unless noted, calls come from the whole dose curve; as a rule, active = well fitted curve in the direction sought with a large enough effect; inconclusive = small, poorly fitted or top-dose-only effect, or another doubt; inactive = no such curve, though single readings can be large; an effect the other way counts as inactive or inconclusive.
SMILES,KB-3-1 tox,KCNH2 3.1 block,MCF10A rereplic,hERG WT inh,SW480 rerep,KB-V1 MDR tox
COc1cccc(NC(=O)CN(C)C(=O)c2ccc(-n3cncn3)c([N+](=O)[O-])c2)c1,i,-10.3,-3.1%,3.8,10.2%,i
CCN1c2ccccc2-c2nc3ccccc3n2C1c1cccs1 (stereo not drawn),u,5.3,u,-0.2,u,u
O=C(Nc1ccc(Cl)cc1C(F)(F)F)C(Sc1nnc(-c2cccs2)o1)c1ccccc1 (stereo not drawn),u,1.4,1.64µM*,-3.7,x,14.6µM*
O=C1CCN(CCc2ccccc2)CCN1[C@H](CSc1ccccc1)Cc1ccccc1,u,-102.9*,u,-141.0*,u,u
COCCn1c(=S)[nH]c2cc(C(=O)N3CCN(c4ccccc4OC)CC3)ccc2c1=O,i,-7.7,0.2%,16.0,-7.6%,14.6µM*
Cc1cccc(NS(=O)(=O)c2ccc3[nH]c(=O)cc(C(=O)OC(C)C(=O)Nc4ccc([N+](=O)[O-])cc4)c3c2)c1 (stereo not drawn),i,-4.7,1.1%,-2.8,-1.6%,i
CCN(CC)c1nc2ccccc2nc1C(C#N)C(=O)NCCc1ccccc1 (stereo not drawn),i,2.1,18.4µM*,-9.1,u,i
CCCCNC(=O)CSc1nc2cc(OC)c(OC)cc2c(=O)n1Cc1ccc(OC)cc1,i,7.6,5.5%,-8.6,-4.5%,2.06µM*
COc1ccccc1-c1cc2nc(C)c(CCC(=O)NCCc3cccc(C)c3)c(C)n2n1,i,x,x,x,x,i
CCC(=O)N1CCc2cc(Br)cc(S(=O)(=O)CCC(=O)Nc3cccc(CC)c3)c21,i,x,x,x,x,i
CCOC(=O)c1c(C)n(C)c2ccc(OCC(O)Cn3c(C)nc4ccccc43)cc12 (stereo not drawn),i,13.0,u,-2.5,15.1%,13µM*
CCc1ccc(NS(=O)(=O)c2ccc(OC)c(C)c2)cc1,i,8.2,u,-6.2,5.7%,18.4µM*
COCCn1c(C)cc(C2=NNC(=Nc3ccccc3F)SC2)c1C,18.4µM*,-19.2,19.2%,5.9,5.3%,11.6µM*
Cc1ccc(Cn2ncc(Cl)c(Cl)c2=O)cc1,i,-1.1,u,-1.9,u,i
Cc1sc2nc(CSCC(=O)Nc3ccccc3C#N)[nH]c(=O)c2c1C,i,-16.6,21.1%,-0.8,6.6%,20.6µM*
Cc1ccccc1CS(=O)(=O)CCC(=O)NCCCN1CCN(c2ccccc2F)CC1,i,-9.9,u,36.2,-0.7%,i
COc1ccccc1-c1sc2cc3c(cc2c1C#CC1(O)CCCCC1)OCO3,i,43.8,u,6.7,-3.9%,i
CCOC(=O)N1CCN(S(=O)(=O)c2ccc(C(=O)NNc3nc4c(C)cc(C)cc4s3)cc2)CC1,u,-6.7,u,-9.8,5.8µM*,u
COCCn1c(-c2ccc(OC)cc2)cnc1SCC(=O)Nc1ccc(OC)cc1OC,i,9.4,-4.1%,14.6,1.2%,u
CCOc1ccccc1N(C)C(=O)Cn1cnc2sc(C)c(S(=O)(=O)N3CCC(C)CC3)c2c1=O,i,x,x,x,x,i
CCc1ccc(OCC(O)CN2CCN(c3ccccn3)CC2)cc1 (stereo not drawn),i,-34.1,u,30.7,u,u
COc1ccc(CNC(=O)C2CC(c3ccccc3C(F)(F)F)=NO2)cc1 (stereo not drawn),i,3.8,-13.2%,1.9,19.2%[9.22 µM],i
COc1cccc(N2CCN(CC(=O)Nc3nc4c(s3)CC(C)CC4)CC2)c1 (stereo not drawn),i,-0.6,-1.6%,-9.4,-0.9%,18.4µM*
NC1=C(Cl)C(=O)c2ccccc2C1=O,u,-6.7,u,3.7,16.4µM*,i
O=S(=O)(Nc1cccc(S(=O)(=O)N2CCCC2)c1)c1ccccc1F,x,3.3,0.8%,-8.1,-2.0%,x
SMILES,KB-3-1 tox,KCNH2 3.1 block,MCF10A rereplic,hERG WT inh,SW480 rerep,KB-V1 MDR tox
COc1ccc(NC(=O)CN2C(=O)C(C)Oc3ccccc32)cc1 (stereo not drawn),i,13.9,4.7%,3.0,3.1%,u
c1ccc(-c2cc3cc4c(cc3cn2)OCO4)cc1,i,19.5,u,-14.7,10.2%,i
CCCCCCCCCCOC(=O)Cn1c(COc2ccccc2C)[n+](C)c2ccccc21,u,-81.2*,u,u,u,i
O=S(=O)(c1ccc(Cl)cc1)N1CCN(c2nc(-c3cccs3)nc3ccccc23)CC1,i,-89.9*,-1.1%,0.5,2.5%,u
O=C(N/N=C/c1ccccc1F)C(=O)N1CCCCCC1,i,-17.9,-14.2%,-2.7,-18.7%,i
CSc1cc(-c2ccccc2)n(C)c(=O)c1C#N,i,-11.3,u,0.6,-5.0%,u
CC(C)(C)c1ccc(NC(=O)N2CCCN(c3c(Cl)cncc3Cl)CC2)cc1,i,8.2,7.31µM*,-4.6,u,i
COc1ccc(S(=O)(=O)Nc2cccc(-c3ccc4nncn4n3)c2)cc1F,i,-10.6,5.8µM*,x,5.17µM*,u
CN1C(=O)C2C(c3ccc(N(C)C)cc3)NN(Cc3ccccc3)C2C1=O (stereo not drawn),i,2.4,-39.7%,-4.6,2.0%,u
Cc1c(NS(=O)(=O)c2ccccc2)cc(Cl)c(O)c1C,i,0.9,14.1%,-0.9,-8.2%,u
CC(C)(C)OC(=O)N1CCC(c2c(C(=O)NCc3cccs3)cnn2-c2ccc(F)cc2F)CC1,i,x,x,x,x,i
CCOC(=O)N1CC=C2C(C#N)=C(N)C(C#N)(C#N)[C@H](c3cccs3)C2C1 (stereo partly drawn),i,4.2,13.3%,10.1,4.3%,9.2µM*
O=C(Nc1ccccc1F)c1ccc2c(Cl)c3c(nc2c1)CCC3,u,x,x,x,x,i
Cc1ccc2[nH]c(=O)c(CN(CC3CCCO3)S(=O)(=O)c3c(C)ccc4nsnc34)cc2c1 (stereo not drawn),u,-14.4,-2.0%,33.6,-1.5%,6.51µM*
O=c1[nH]cnc2c1cnn2Cc1ccccc1Cl,i,5.2,-0.5%,-2.4,47.1%,i
CCOC(=O)c1c(C)[nH]c(C(=O)OCC(=O)NCc2ccc(OC)c(OC)c2)c1C,u,-32.7,22.8%,-19.8,18.7%,20.6µM*
COc1cc2c(cc1OC)C(C1C(=O)CC(C)(C)CC1=O)N(C(=O)CCl)CC2 (stereo not drawn),i,-25.2,3.8%,5.2,-7.5%,i

# Source: PubChem BioAssay (National Center for Advancing Translational Sciences (NCATS))
